An excerpt weighted towards active compounds, which were near 8.5% of everything screened.
KDM4E inh: blocks human JMJD2E demethylase activity | JMJD2E catalytic domain, FDH-coupled NADH fluorescence (FDH is formaldehyde dehydrogenase) | Potency, µM (doses to about 57.1 µM), actives largely listed as inhibitors | hit rate 1.6% among 230,000; note: nearly all actives have a fitted effect of over 50% in size
Sfp inh: inhibitors of Bacillus subtilis Sfp phosphopantetheinyl transferase; Biochemical Sfp PPTase activity, qHTS; Potency, µM, actives largely listed as inhibitors; hit rate 3.5% among 310,000; active = well fitted curve in the direction sought with a large enough effect; inconclusive = small, poorly fitted or top-dose-only effect, or another doubt; inactive = no such curve, though single readings can be large; an effect the other way counts as inactive or inconclusive;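 note: the enzyme is Sfp with the accession as filed and its product quenches rhodamine fluorescence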
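Step 1, compound plus 15 nM Sfp-PPTase, 15 min, room temperature. Step 2, add rhodamine-CoA (5 uM) and BHQ-2-YbbR (12.5 uM). Step 3, read 525/598 nm fluorescence at 0 and 30 min.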
GoLoco inh red: inhibitors of human Gai1-RGS12 GoLoco interaction (red fluorophore); AID 880; Gai1:RGS12 GoLoco peptide FP, rhodamine, 10 min; hit rate 0.44% among 230,000; Potency, µM (doses to about 61.6 µM), most hits filed as inhibitors; P63096; active = well fitted inhibition curve with a large enough effect, not every such curve was filed as active; inactive = no such curve, though single readings can be large or run the other way; note: nearly all actives have a fitted effect of over 30% in size
Coupling enz: counter-screen for Giardia aldolase inhibitors: coupling enzyme system; coupling enzyme system counterscreen, AmpLite Red fluorescence; activity change, negative = inhibition, % at 58.2 µM, hits read low; hit rate 0.67% among 290,000; AID 2472; in the data active = activity change below about -30%
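Counterscreen lacking aldolase: glyceraldehyde-3-phosphate coupling-enzyme reagent preincubated 10 min at RT with compound (at 57.5 uM final), then substrate/coupling system with AmpLite Red added; fluorescence read at 525/598 nm after 20 min RT.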
NPSR antag: neuropeptide S receptor (human) antagonism, cAMP; Q6W5P4; CHO-NPSR cells, cAMP TR-FRET, antagonist mode; Potency, µM (highest dose often 38.3 µM), actives largely listed as inhibitors; hit rate 1% among 220,000; AID 1461; active = well fitted curve in the direction sought with a large enough effect; inconclusive = small, poorly fitted or top-dose-only effect, or another doubt; inactive = no such curve, though single readings can be large; an effect the other way counts as inactive or inconclusive; note: nearly all actives have a fitted effect of over 50% in size
Target sequence (Q6W5P4 whole entry, looked up): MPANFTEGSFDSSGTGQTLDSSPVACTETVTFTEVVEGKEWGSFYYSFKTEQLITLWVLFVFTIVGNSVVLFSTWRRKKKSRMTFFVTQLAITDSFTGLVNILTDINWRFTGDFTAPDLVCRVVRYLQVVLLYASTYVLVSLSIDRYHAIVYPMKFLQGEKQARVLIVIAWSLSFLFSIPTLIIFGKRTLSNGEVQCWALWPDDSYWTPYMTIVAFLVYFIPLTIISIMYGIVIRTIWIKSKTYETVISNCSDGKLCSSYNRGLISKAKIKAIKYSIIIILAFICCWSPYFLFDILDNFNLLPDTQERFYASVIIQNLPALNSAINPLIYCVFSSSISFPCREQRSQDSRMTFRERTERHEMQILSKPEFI
ALDH1A1 inh: blocks purified human ALDH1A1 activity | P00352 | Purified ALDH1A1, NADH fluorescence, propionaldehyde substrate | Potency, µM (titrated, usually from 75.3 µM), actives largely listed as inhibitors | hit rate 7.3% among 220,000
Numbers stand for hits; - = inactive; ? = inconclusive; . = not tested or not shown; [ ] = another dose, or the depositor's remark. Unless noted, calls come from the whole dose curve; as a rule, active = well fitted inhibition curve with a large enough effect (not every such curve was filed as active); inconclusive = small, poorly fitted or top-dose-only effect, or another doubt; inactive = no such curve, though single readings can be large or run the other way.

SMILES	KDM4E inh	Sfp inh	GoLoco inh red	Coupling enz	NPSR antag	ALDH1A1 inh
NC(=O)CSc1nccn1Cc1ccc(Cl)cc1	-	-	-	-	-	-
Cc1cc(C)nc(N(C#N)Cc2ccccc2)n1	-	-	-	-	-	14µM
Cc1ccccc1C(=O)NC(=S)Nc1sc2c(c1C#N)CCCC2	-	-	-	-	-	6.3µM
CCCNC(=O)CNC(=S)N(Cc1ccccc1F)C1CCCCC1	-	-	-	-	-	10µM
COc1ccc2c(c1)O[C@@H](c1ccc3c(c1)OCO3)[C@H](OC(=O)NCCOc1ccccc1)C2=O	-	-	-	-	.	-
N#Cc1nc(NCC2CC2)nc(Nc2ccccc2)n1	.	.	.	-	.	.
O=C(CN1C(=O)CC(c2ccco2)Sc2ccccc21)Nc1ccc2c(c1)OCCO2 (configuration not stated)	-	-	-	-	-	14µM
COc1ccc(C2=NN(S(=O)(=O)c3ccccc3)C(c3ccccc3)C2)cc1 (configuration not stated)	-	-	-	-	-	.
C=CCN(c1ccc(C(=O)NCCCn2ccnc2)cc1)S(C)(=O)=O	.	-	.	-	.	.
CC(=O)c1cccc(OCc2cc(C(=O)N(C)CCc3ccccn3)no2)c1	.	-	.	-	.	.
CCOC(=O)c1sc(N)nc1C(C)C	-	45µM	-	-	-	-
Cc1cc(C(=O)COC(=O)C2=NNC(=O)CC2)c(C)n1-c1ccccc1	-	-	-	-	-	15.8µM
COC(=O)c1cc(O)cc(OC)c1Oc1cc(C)cc(O)c1C(=O)O	?	56µM	-	-	-	.
CCCCc1cc(=O)oc2cc(C)cc(OCC(=O)NC(Cc3ccc(Cl)cc3)C(=O)O)c12 (configuration not stated)	.	-	.	-	.	.
Cc1nn(Cc2ccccc2Cl)c(C)c1NC(=O)CCCn1nc([N+](=O)[O-])c(Cl)c1C	-	-	-	-	-	8.91µM
COc1ccc([N+](=O)[O-])cc1NC1CCN(C(=O)c2cccs2)CC1	.	-	.	.	.	.
COc1ccc(OC)c2nc(-c3ccc4c(c3)OCO4)ccc12	.	-	.	-	.	.
CC(NC(=O)Cn1cc(Br)c([N+](=O)[O-])n1)c1ccccc1 (configuration not stated)	.	-	.	-	.	.
O=C(Nc1ccc([N+](=O)[O-])cc1O)Nc1ccccc1Br	.	-	.	-	.	.
COc1ccc(-c2ccc(C3C4C=CCCC4(C)C(=O)N3Cc3ccccc3)c(F)c2)cc1 (configuration not stated)	.	?	.	-	.	.
CC(=O)NCC(=O)N1CCCC(C(=O)c2ccc(Oc3ccccc3)cc2)C1 (configuration not stated)	-	-	-	-	-	?
O=C(N/N=C/c1cc(Br)cc([N+](=O)[O-])c1O)c1ccc(NC(=O)c2ccc(F)cc2)cc1	.	-	.	-	.	.
O=C(O)CCSC1CC(=O)N(c2ccccc2)C1=O (configuration not stated)	.	-	.	-	.	.
Cc1cc(C)c2c(N)c(C(=O)N3CCCCCC3)sc2n1	?	35µM	-	-	-	?
COc1ccc(C(C)=O)cc1COC(=O)CNC(=O)c1cc(C)cc(C)c1	-	-	-	-	-	7.9µM
SMILES	KDM4E inh	Sfp inh	GoLoco inh red	Coupling enz	NPSR antag	ALDH1A1 inh
O=C(NCCN1CCOCC1)NC1(C(F)(F)F)Oc2ccc(Cl)cc2O1 (configuration not stated)	3.2µM	-	-	-	-	-
CC(=O)c1ccc2cccc3c2c1N=CN3C	-	?	.	-43	?	-
O=C(c1cccnc1)N1CCN(Cc2cccc(Br)c2)CC1	?	89.1µM	-	-	-	10µM
O=C(/C=C/c1ccco1)N/C(=C\c1ccco1)C(=O)NCCc1nc2ccccc2[nH]1	?	50µM	-	-	-	?
O=C(Nc1ccc(F)cc1)C1(S(=O)(=O)c2ccc(Cl)cc2)CC1	.	-	.	-	.	.
COc1cccc(CN=CC2=C(O)CC(C)(C)CC2=O)c1OC	-	-	-	-	-	?
O=C(CSc1ncnc2nc[nH]c12)c1ccc(Cl)cc1	.	50µM	.	-	.	.
CCCCNC(=O)/C(C#N)=C/c1ccc2c(c1)OCCO2	-	-	-	-	-	6.3µM
Oc1ccc(/C=N/n2cc(-c3ccccc3)[nH]c2=S)cc1	?	18µM	-	-	-	?
O=C(O)C1C2CCC(C2)C1C(=O)N1CCCC1 (configuration not stated)	.	45µM	.	-	.	.
CCOC(=O)C1(C)C=C(Nc2cccc(OC)c2)C(=O)N1c1ccccc1 (configuration not stated)	?	-	-	-	?	.
CS(=O)(=O)Nc1cccc(C2=NN(C(=O)c3ccco3)C(c3cccs3)C2)c1 (configuration not stated)	.	-	.	.	.	.
COc1cc(/C=C2/C(=O)c3cccc([N+](=O)[O-])c3C2=O)c(Br)cc1O	-	20µM	-	-	10µM	8.9µM
CN1/C(=C\C(=S)NC(=O)c2cccc(Br)c2)C(C)(C)c2ccccc21	-	?	.	-	-	1µM
Cc1ccccc1COc1ccc(/C(O)=C2/C(=O)C(=O)N(CCCn3ccnc3)C2c2ccco2)cc1 (configuration not stated)	?	?	-	-	-	11.2µM
Cc1nc2ccc(S(=O)(=O)N3CCCCC3)cc2s1	.	-	.	-	.	.
C=CCNC(=S)N1CCN(c2ccc([N+](=O)[O-])cc2)CC1	-	-	.	-	-	?
CCCCCCCCCn1c2c(c(=N)c3c1CCC3)CCC2	-	-	-	-	7.9µM	-
C/C(=N\Nc1ncc(Cl)cc1Cl)c1ccccn1	-	-	-	-	1.3µM	-
CCCC(C)NC(=O)c1ccc(F)cc1 (configuration not stated)	-	-	-	-	-	40µM
CC1=C(C(=O)N(C)C)C(c2ccc(C)s2)NC(=S)N1 (configuration not stated)	-	-	-	-	-	25µM
CCn1c(O)c(/C=C/C=C/C=Nc2ccccc2)sc1=S	-	?	-	-	-	?
COc1ccc(S(=O)(=O)NCC2CCCN(C(=O)CCC(F)(F)F)C2)cc1 (configuration not stated)	.	-	.	-	.	.
CCOC(=O)c1[nH]c(Cc2[nH]c(C(=O)OCC)c(C)c2CCC(=O)OC)c(CCC(=O)OC)c1C	-	56.2µM	-	-	?	-
CSC1=N/C(=C\c2cccc(Cl)c2)C(=O)N1N(C)C	-	-	-	-	-	-
CCN(CC)CCN(C(=O)CCS(=O)(=O)c1ccccc1)c1nc2cc3c(cc2s1)OCO3	.	-	.	-	.	.
COC(=O)c1cc(=O)nc2sc(-c3ccc(F)cc3)nn12	?	22µM	.	-	-	?
CCc1nnc(NC(=O)CCN2C(=O)C3CCCCC3C2=O)s1 (configuration not stated)	.	-	.	.	.	.
O=C(CCCC(=O)OCC(Cl)=C(Cl)Cl)Nc1ccccc1	-	-	-	-	-	-

Assay outcomes deposited in PubChem BioAssay by National Center for Advancing Translational Sciences (NCATS).
